This is an account of results in PubChem BioAssay (NCI).

Structures are written as SMILES. About 83,000 compounds went through this panel and 20% of them were active in at least one assay; those are over-represented in the sample as a whole.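 Testing used 96-well plates and a 48-hour single-concentration exposure. Example: -40 means 40% of the starting cells died.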 Unmarked numbers belong to inactive results. Calls of active or inactive are those of the source. Rule for the calls: active = growth percent below 10; inactive = the rest.

Experiment in all cases: NCI-60 one-dose screen, 48 h (100 = growth as untreated, 0 = no growth, -100 = all killed)
One test has as its system RPMI-8226 leukemia. The conditions noted are these: 10 µM.
For the next test, the system named is OVCAR-8 ovarian. The conditions noted are these: 10 µM.
A further test has as its system OVCAR-5 ovarian. Particulars: 10 µM.
A further test concerns OVCAR-4 ovarian. The conditions noted are these: 10 µM.
The subject of the next test is SK-OV-3 ovarian. Particulars: 10 µM.
For another test, the system named is IGROV1 ovarian. The conditions noted are these: 10 µM.
In the next test the test system is OVCAR-3 ovarian. The conditions noted are these: 10 µM.
The next test deals with NCI/ADR-RES ovarian. The conditions noted are these: 10 µM.
Another test concerns T-47D breast. Particulars: 10 µM.
In the next test the test system is MDA-MB-435 melanoma. Particulars: 10 µM.
Another test concerns SW-620 colon. Particulars: 10 µM.
The next test has as its system MCF7 breast. The conditions noted are these: 10 µM unless noted.
Another test relates to HCT-116 colon. The conditions noted are these: 10 µM.
In the next test the test system is HCC-2998 colon. Particulars: 10 µM.
For the next test, the system named is KM12 colon. The conditions noted are these: 10 µM.
The test system of a further test is BT-549 breast. Particulars: 10 µM.
The test system of a further test is HS 578T breast. The conditions noted are these: 10 µM.

In the case of `CCCCN(CCCC)CCCO`, the growth in the test with RPMI-8226 leukemia is 158%; with OVCAR-8 ovarian it was 99.8%; in the test on OVCAR-5 ovarian it was 99.4%; with OVCAR-4 ovarian, 108%; in the test with SK-OV-3 ovarian, 110%; in the test with IGROV1 ovarian it was 125%. For the same molecule, the growth is 101% with OVCAR-3 ovarian; 105% with NCI/ADR-RES ovarian; 107% in the test with T-47D breast; 117% with MDA-MB-435 melanoma; 120% with SW-620 colon; 96.7% with MCF7 breast. The growth with HCT-116 colon was 110%; in the test on HCC-2998 colon, 94.1%; with KM12 colon, 104%.
On to `CC(C)NC(=O)OCc1c(COC(=O)NC(C)C)c(-c2ccc(Cl)c(Cl)c2)n2c1SCC2`, for which the growth was 36% with RPMI-8226 leukemia; 44.7% with OVCAR-8 ovarian; -15.6% (active) with OVCAR-5 ovarian; 38.2% in the test with OVCAR-4 ovarian; 21.9% in the test with SK-OV-3 ovarian; 3.1% (active) with IGROV1 ovarian. The growth is 47.2% in the test on OVCAR-3 ovarian; 38.2% with NCI/ADR-RES ovarian; 21.7% in the test with BT-549 breast; 44.8% in the test on SW-620 colon; 32.2% in the test on MCF7 breast; 29.9% in the test on HCT-116 colon. For the same molecule, the growth in the test with HCC-2998 colon is 72.8%; with KM12 colon, 77.6%.
Turning to `OCCN(CCO)C(=S)S`, the growth is 111% in the test on RPMI-8226 leukemia; 100% in the test on OVCAR-8 ovarian; 120% with OVCAR-5 ovarian; 118% in the test with OVCAR-4 ovarian; 127% in the test with SK-OV-3 ovarian; 111% in the test on IGROV1 ovarian. Further, the growth with OVCAR-3 ovarian was 121%; with HS 578T breast, 99.7%; with NCI/ADR-RES ovarian it was 105%; in the test on BT-549 breast, 110%; in the test with MDA-MB-435 melanoma it was 108%; in the test with SW-620 colon, 106%. The growth with MCF7 breast is 98.2%; with HCT-116 colon, 109%; in the test on HCC-2998 colon, 113%; with KM12 colon, 107%.
With `COc1ccccc1N1CCN(C(=S)Nc2ccccc2)CC1`, the growth in the test with RPMI-8226 leukemia was 90.9%; in the test on OVCAR-8 ovarian, 97.6%; in the test on OVCAR-5 ovarian, 107%; in the test with OVCAR-4 ovarian it was 108%; with SK-OV-3 ovarian it was 99.5%; in the test on IGROV1 ovarian, 98.9%. For the same molecule, the growth with HS 578T breast was 104%; with NCI/ADR-RES ovarian, 95.8%; with T-47D breast it was 90.9%; in the test with BT-549 breast it was 91.7%; in the test on SW-620 colon, 103%; in the test with MCF7 breast, 99.5%. Further, the growth was 103% with HCT-116 colon and 134% in the test on HCC-2998 colon.
For `COC(=O)c1cc(-c2ccc(Cl)c(Cl)c2)[nH]c(=O)c1C#N`, the growth in the test with RPMI-8226 leukemia is 112%; with OVCAR-8 ovarian it was 101%; in the test with OVCAR-5 ovarian, 99.2%; in the test on OVCAR-4 ovarian, 103%; in the test with SK-OV-3 ovarian, 103%; in the test with IGROV1 ovarian, 110%. The growth with OVCAR-3 ovarian is 116%; with HS 578T breast, 74.9%; in the test on NCI/ADR-RES ovarian it was 105%; in the test with BT-549 breast, 104%; in the test on MDA-MB-435 melanoma it was 104%; in the test on SW-620 colon, 99.1%. Besides, the growth in the test with MCF7 breast is 89.1%; in the test on HCT-116 colon, 97.2%; in the test with HCC-2998 colon it was 117%; with KM12 colon it was 109%.
As for `CC(=O)Cc1cc(-c2cc(CC(C)=O)[nH]n2)n[nH]1`, the growth in the test on RPMI-8226 leukemia is 109%; with OVCAR-8 ovarian it was 98.5%; in the test on OVCAR-5 ovarian, 90.2%; in the test on OVCAR-4 ovarian, 101%; in the test on SK-OV-3 ovarian, 90.9%; in the test with IGROV1 ovarian, 104%. The growth was 111% in the test with OVCAR-3 ovarian; 93.2% in the test with HS 578T breast; 96.7% in the test on NCI/ADR-RES ovarian; 88.4% in the test with BT-549 breast; 103% with MDA-MB-435 melanoma; 98.5% in the test with SW-620 colon. Moreover, the growth in the test on MCF7 breast was 93.2%; with HCT-116 colon, 103%; with HCC-2998 colon it was 112%; in the test on KM12 colon, 105%.
As for `CCN(CC)CCNc1ccc(CO)c2sc3ccccc3c(=O)c12`, the growth was 31% with OVCAR-8 ovarian; 53.3% with OVCAR-5 ovarian; 43.6% in the test with SK-OV-3 ovarian; 51.6% with IGROV1 ovarian; 62.8% in the test on OVCAR-3 ovarian; 64.8% in the test on HS 578T breast. The growth in the test on NCI/ADR-RES ovarian is 40.7%; in the test on T-47D breast, 48.3%; in the test on BT-549 breast, 70%; in the test with MDA-MB-435 melanoma it was 38.1%; in the test with SW-620 colon, 29.5%; in the test on HCT-116 colon, 23.7%. In addition, the growth in the test with HCC-2998 colon was 40.6%; with KM12 colon it was 42.5%.
Take `CN(C)c1ccc2nc3ccc(=N)cc-3sc2c1`: the growth in the test on OVCAR-8 ovarian was 3.37% (active); in the test on OVCAR-5 ovarian, 80.1%; in the test with OVCAR-4 ovarian it was -8.03% (active); with SK-OV-3 ovarian, 95.9%; in the test with IGROV1 ovarian it was 49.4%; in the test with OVCAR-3 ovarian it was 6.65% (active). Moreover, the growth is 99.6% in the test with HS 578T breast; 3.53% (active) in the test on NCI/ADR-RES ovarian; 19.1% with T-47D breast; 51.6% in the test with BT-549 breast; -59.8% (active) in the test on MDA-MB-435 melanoma; 23.5% in the test on SW-620 colon. Further, the growth was 23.9% in the test on MCF7 breast, 16.7% in the test on HCT-116 colon, 67.4% with HCC-2998 colon and 38% in the test with KM12 colon.
In the case of `O=C(Nc1ccccc1)OCCc1ccccc1`, the growth is 103% in the test with OVCAR-8 ovarian; 92.7% in the test with OVCAR-5 ovarian; 91.4% in the test on OVCAR-4 ovarian; 110% in the test on SK-OV-3 ovarian; 103% in the test on IGROV1 ovarian; 118% in the test on OVCAR-3 ovarian. Also, the growth in the test on HS 578T breast was 120%; with NCI/ADR-RES ovarian, 110%; with T-47D breast, 104%; in the test on MDA-MB-435 melanoma, 99%; with SW-620 colon, 106%; in the test on MCF7 breast, 93.7%. Besides, the figures for the growth with HCT-116 colon, in the test with HCC-2998 colon and in the test with KM12 colon were 109%, 99.7% and 111%, respectively.
For `CC(=O)C1CCCCC1`, the growth in the test with OVCAR-8 ovarian was 95%; in the test with OVCAR-5 ovarian, 107%; in the test with SK-OV-3 ovarian it was 103%; in the test on IGROV1 ovarian, 106%; in the test with OVCAR-3 ovarian, 110%; in the test with HS 578T breast, 104%. Also, the growth in the test on NCI/ADR-RES ovarian is 107%; with BT-549 breast it was 99.9%; with MDA-MB-435 melanoma it was 104%; with SW-620 colon, 100%; with MCF7 breast, 97.9%; with HCT-116 colon it was 102%. The growth was 103% in the test with HCC-2998 colon and 100% with KM12 colon.
